Reference: PMC4336329 (PLoS ONE, 2015)
The campaign covered roughly 310,000 compounds. About 2,200 (0.71%) showed an effect of 50% or more. The effect is printed as a negative number. The entries come from a sample that favours strong results as a whole.

target: human ether-à-go-go-related gene (hERG) potassium channel (human, UniProt Q12809); test: primary screen, population patch clamp on CHO cells stably expressing hERG; higher = less effect of the substance
Sequence (Q12809 whole entry, looked up): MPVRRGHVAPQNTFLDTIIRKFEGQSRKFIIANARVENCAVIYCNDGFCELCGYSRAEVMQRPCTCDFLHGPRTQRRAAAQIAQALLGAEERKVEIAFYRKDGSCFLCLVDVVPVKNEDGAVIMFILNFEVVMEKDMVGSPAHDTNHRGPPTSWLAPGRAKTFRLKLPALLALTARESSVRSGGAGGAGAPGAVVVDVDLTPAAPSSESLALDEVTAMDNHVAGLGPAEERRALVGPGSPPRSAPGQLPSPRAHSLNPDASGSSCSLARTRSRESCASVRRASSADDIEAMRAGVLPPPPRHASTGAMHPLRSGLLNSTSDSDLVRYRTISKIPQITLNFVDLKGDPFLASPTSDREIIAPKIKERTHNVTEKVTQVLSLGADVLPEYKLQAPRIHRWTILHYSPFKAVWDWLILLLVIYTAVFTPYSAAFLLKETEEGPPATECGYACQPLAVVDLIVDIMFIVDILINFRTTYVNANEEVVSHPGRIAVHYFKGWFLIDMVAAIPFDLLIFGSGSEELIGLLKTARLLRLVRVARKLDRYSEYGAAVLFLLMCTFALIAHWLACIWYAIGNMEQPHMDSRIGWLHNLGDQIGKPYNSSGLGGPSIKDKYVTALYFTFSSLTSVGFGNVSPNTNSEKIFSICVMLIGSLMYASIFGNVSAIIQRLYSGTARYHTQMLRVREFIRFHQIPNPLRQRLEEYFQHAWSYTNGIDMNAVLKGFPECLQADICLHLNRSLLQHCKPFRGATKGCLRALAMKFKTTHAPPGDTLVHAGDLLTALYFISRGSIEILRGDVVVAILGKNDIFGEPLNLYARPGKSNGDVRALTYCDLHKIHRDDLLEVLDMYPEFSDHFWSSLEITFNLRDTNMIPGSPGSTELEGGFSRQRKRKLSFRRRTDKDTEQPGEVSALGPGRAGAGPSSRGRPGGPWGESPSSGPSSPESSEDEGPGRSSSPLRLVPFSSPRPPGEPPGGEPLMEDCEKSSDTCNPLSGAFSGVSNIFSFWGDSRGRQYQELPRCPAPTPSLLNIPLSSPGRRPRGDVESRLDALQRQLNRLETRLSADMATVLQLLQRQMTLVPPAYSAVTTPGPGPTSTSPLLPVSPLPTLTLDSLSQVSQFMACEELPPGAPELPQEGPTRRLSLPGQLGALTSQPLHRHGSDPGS

Row | SMILES | hERG current change (%, negative = inhibition) at 1uM
1 | CCN1CCCC1Cn1cnc2c([nH]c3cc(OC)ccc32)c1=O (centres unmarked) | -53.5%
2 | CC1CCN(CCc2nc3cc(NS(=O)(=O)c4ccccc4)ccc3n2C)CC1 | -53.3%
3 | CCOC(=O)C1(CCCc2ccccc2)CCN(Cc2cnc(C)s2)CC1 | -44.7%
4 | Cc1ccc(C2=CC(=O)C[C@H](c3ccc(Cl)cc3)C2)cc1 | 10.4%
5 | COc1ccc(C(CNC(=O)c2ccc(C)o2)N2CCOCC2)cc1 (centres unmarked) | -1.5%
6 | Cc1ccc(S(=O)(=O)N[C@@H](CC(C)C)C(=O)NCc2ccco2)cc1 | 3.58%
7 | Cc1ccc(S(=O)(=O)N2CCN(C(=O)c3cccs3)CC2)cc1C | 2.03%
8 | COc1ccc(C[C@H]2CN3C(=NC[C@H]3C)N2CCNC(=O)CCC2CCCCC2)cc1 | -51.9%
9 | FC(F)(F)c1cccc(N2CCN(C(=S)NCC3CCCO3)CC2)c1 (centres unmarked) | 4.59%
10 | COc1ccc(OCCSc2nc(C)c(Cc3ccccc3)c(=O)[nH]2)cc1 | 7.38%
11 | CCCCOC(=O)c1nc(Cl)c(Cl)c(N)c1Cl | 12%
12 | O=C(O)COCC(=O)N1CCN(C2c3ccccc3-c3ccccc32)CC1 | 12.4%
13 | Cc1cc(=O)[nH]c(N/N=C/c2c[nH]c3ccccc23)n1 | 9.01%
14 | O=C(CCCN1C(=O)C2CCCCN2C1=O)N1CCN(c2ccc([N+](=O)[O-])cc2)CC1 (centres unmarked) | -78.5%
15 | N=c1c(C(=O)NC2CCCC2)cc2c(=O)n3ccccc3nc2n1C1CCCC1 | -89.1%
16 | O=C(c1ccco1)N1CCN(C(=O)C2CC(=O)N(c3ccccc3)C2)CC1 (centres unmarked) | -1.56%
17 | CCCCn1c(N)c(N(CC)C(=O)c2ccccc2F)c(=O)[nH]c1=O | 19.7%
18 | O=C(/C=C/c1ccccc1)N1CCCN(C(=O)/C=C/c2ccccc2)CC1 | -44%
19 | CCCN1CCN(C(=O)c2ccc(-c3ccc([N+](=O)[O-])cc3)o2)CC1 | -70.1%
20 | COc1ccc(Cl)cc1N/C(N)=N/c1nc(C)cc(=O)[nH]1 | 12.3%
21 | COc1ccccc1NC(=O)CN1CCN(CC(=O)Nc2ccc(C)c(F)c2)CC1 | -49.1%
22 | Cc1ccc(CN2CCC(C(=O)Nc3cccc(-c4cccc(F)c4)c3)CC2)o1 | -28.7%

Row | SMILES | hERG current change (%, negative = inhibition) at 1uM
23 | N=c1c(C(=O)NCCc2ccccc2)cc2c(=O)n3ccccc3nc2n1CC1CCCO1 (centres unmarked) | -93.8%
24 | O=C(Nc1ccccc1)C1CC=CCC1C(=O)OCC1CCCO1 (centres unmarked) | -5.31%
25 | CC[C@H]1CN(C)C[C@@]2(C(=O)OC)Cc3c([nH]c4ccccc34)C(=O)C[C@@H]12 | 10.5%
26 | CC(C)CN1CCC(=O)N([C@H](CO)c2ccccc2)CC1 | 12.6%
27 | CCN(CC(=O)Nc1c(F)cccc1F)C(=O)/C=C/c1ccc2c(c1)OCO2 | 3.1%
28 | O=C(Nc1ccc(F)cc1)c1nc[nH]c1C(=O)O | 18.5%
29 | Cc1cc(C)cc(C(=O)N(CCc2ccccc2)C2CC3CCC(C2)N3C)c1.Cl (centres unmarked) | -18%
30 | COc1ccc(OC)c(C2C(C(N)=O)=C(C)Nc3nc(CCCO)nn32)c1 (centres unmarked) | 15.5%
31 | N/C(=N\OC(=O)c1cc(-c2ccccc2)nc2ccccc12)c1ccncc1 | 8.01%
32 | Cc1cc(C)cc(N(C(=O)c2csnn2)C(C(=O)NC2CCCCC2)c2ccccn2)c1 (centres unmarked) | 11.5%
33 | Cc1ccc(C(=O)N/C(=C\c2cccs2)C(=O)N2CCCCCC2)cc1 | -19.3%
34 | COc1cccc(CN2CC(C(=O)N3CCCCCCC3)CCC2=O)c1 (centres unmarked) | 9.63%
35 | O=C(OCCNC(=O)c1ccc2ccccc2n1)c1ccc(F)cc1 | 4.77%
36 | COc1ccc(N(CC(O)CN2CCCCC2)S(=O)(=O)c2ccc(C)cc2)cc1 (centres unmarked) | -82.9%
37 | O=C(c1cc(-c2ccc(Cl)cc2)n(-c2ccc(Cl)cc2)n1)N1CCOCC1 | -56.8%
38 | Cc1csc(NC(=O)CCCc2cccs2)n1 | 1.69%
39 | Cc1ccc(N(CC(O)CN2CCCCC2)S(=O)(=O)c2ccccc2)cc1 (centres unmarked) | -68.7%
40 | CCN(CC(=O)NCc1ccc(Cl)cc1)C(=O)/C=C/c1ccccc1 | -1.79%
41 | N=c1c(C(=O)NCc2ccco2)cc2c(=O)n3ccccc3nc2n1Cc1ccccc1 | -81.6%
42 | CN(C)c1ccc(NC(=O)CN2CCC(C(=O)c3ccc(F)cc3)CC2)cc1 | -4.93%
43 | Cc1cc(C)cc(OCC(O)CN2CCN(Cc3ccc4c(c3)OCO4)CC2)c1.Cl (centres unmarked) | -67.9%
44 | CCOc1ccc(-c2cc(C)[n+](CCO)c(-c3ccc(OCC)cc3)c2)cc1.[O-][Cl+3]([O-])([O-])[O-] | 1.92%

Row | SMILES | hERG current change (%, negative = inhibition) at 1uM
45 | O=c1[nH]c(Cn2nnc(-c3ccccc3)n2)nc2scc(-c3ccccc3)c12 | 13.1%
46 | COc1ccc(Nc2nc(N3CCCC3)nc3ccccc23)c(OC)c1 | -7.36%
47 | CNC(=O)NC(=O)C(C)N1CCN(C/C=C/c2ccccc2)CC1 (centres unmarked) | -32.1%
48 | O=[N+]([O-])c1ccc(S(=O)(=O)NCCN2CCOCC2)cc1 | 12.6%
49 | O=C(c1ccc2c(c1)OCCO2)C1CCN(C(=O)c2ccc(F)cc2)CC1 | 4.28%
50 | Cn1cnc([N+](=O)[O-])c1Cl | 11%
51 | CCN(CC)S(=O)(=O)c1ccc(Cl)c(NC(=O)CSc2nnc(-c3cccs3)o2)c1 | 5.51%
52 | Cc1ccc(C)c(NC(=O)COC(=O)CNC(=O)c2ccccc2Cl)c1 | 9.98%
53 | O=C(NCc1cc([N+](=O)[O-])ccc1O)c1cccnc1Sc1ccc(Cl)cc1 | 16.3%
54 | CCN(CC)CCCNC(=O)c1cn(CC)c2ccc(S(=O)(=O)N(C)C3CCCCC3)cc2c1=O | -5.96%
55 | CCCCCCCC(=O)Nc1ccc(C(=O)N/N=C/c2cccc([N+](=O)[O-])c2)cc1 | 12.6%
56 | O=C(c1ccc(=O)[nH]c1)N1CCN(S(=O)(=O)c2ccc3ccccc3c2)CC1 | 6.52%
57 | CC(Oc1ccc(Cl)cc1)c1ccnc(N)n1 (centres unmarked) | 15.5%
58 | Cc1cc(Cl)c2oc(C(=O)N3CCN(c4ccncc4)CC3)c(C)c2c1 | -83.6%
59 | COC(=O)C1CC(=O)N(c2ccc(C)cc2)C1 (centres unmarked) | 4.3%
60 | CCOC(=O)C1CCCN(Cc2nc(N)nc(Nc3ccccc3OC)n2)C1 (centres unmarked) | -53.2%
61 | COc1ccc(/C=C(\NC(=O)c2ccc([N+](=O)[O-])cc2)C(=O)NCCCN2CCOCC2)cc1 | -41%
62 | O=C(c1ccccn1)C1CCCN(Cc2cn[nH]c2-c2cc3ccccc3o2)C1 (centres unmarked) | -23.5%
63 | CCC(CC)C(=O)c1c[nH]c(C(=O)NCc2ccncc2)c1 | 10%
64 | O=C(CNC(=S)N(CCCN1CCOCC1)Cc1cccs1)NCc1ccccc1Cl | -35.5%
65 | CCOc1cccc(C(=O)Nc2ccc3[nH]ncc3c2)c1 | 21.7%
66 | COCCn1c(SCC(=O)Nc2ccc(OC)cc2)nnc1-c1ccoc1C | 12.2%

Row | SMILES | hERG current change (%, negative = inhibition) at 1uM
67 | CCCSc1nc2c(c(=O)[nH]c(=O)n2C)n1Cc1ccccc1 | 2.13%
68 | CCOC(=O)c1[nH]c2ccc(OC)cc2c1NC(=O)CCN1CCCC(C)C1 (centres unmarked) | -3.69%
69 | Cc1ccc(CSc2ccc(-c3ccc4c(c3)OCO4)nn2)cc1 | 12.7%
70 | O=S(=O)(c1cccc(-c2nnc(SCc3nc4ccccc4s3)o2)c1)N1CCOCC1 | -2.26%
71 | COC(=O)c1ccc(NC(=O)CN2CCN(S(=O)(=O)c3cc(Cl)ccc3OC)CC2)cc1 | 10.2%
72 | Cc1ccc(CN2CCN(Cc3cccn3-c3ccccn3)CC2CCO)cc1 (centres unmarked) | -82.4%
73 | CN(CCc1ccccn1)Cc1ccc(Cl)cc1 | -24.6%
74 | NS(=O)(=O)c1cccc(NC(=O)CCCC2CCCCC2)c1 | 7.26%
75 | O=C(CCn1c(=O)[nH]c2ccccc2c1=O)N1CCN(c2ccc(Cl)cc2)CC1 | -4.13%
76 | Cn1c(CCN2CCCC2)nc2cc(NS(=O)(=O)c3ccccc3)ccc21 | 6.41%
77 | COc1ccc(C(=O)Oc2cc(C)c(CN3CCOCC3)cc2C)cc1OC | -1.52%
78 | COc1ccc(NS(=O)(=O)c2ccc(/C=C/C(=O)O)cc2)cc1S(=O)(=O)N1CCOCC1 | 10.7%
79 | Cc1ccc(NC(=S)NCCc2ccc(Cl)cc2)c(C)c1 | 12.4%
80 | O=C(Nc1ccccc1N1CCN(C(=O)c2ccc(Cl)cc2)CC1)c1ccc2c(c1)OCO2 | -5.35%
81 | N=c1c2c(ncn1CCCO)Oc1cc(O)ccc1C2c1ccccc1 (centres unmarked) | 0.259%
82 | CCOC(=O)C1CCN(CC(O)COc2ccc(C(C)(C)C)cc2)CC1.Cl (centres unmarked) | -53.2%
83 | CCC1Oc2nc(SC)nnc2-c2ccccc2N1C(=O)c1ccccc1 (centres unmarked) | 11.8%
84 | CCCCn1c(N)c(N(CC(C)C)C(=O)c2cccc(S(=O)(=O)N3CCCCCC3)c2)c(=O)[nH]c1=O | 4.52%
85 | COC(=O)c1cc(S(=O)(=O)NCC2CCN(Cc3ccc(Cl)cc3)CC2)c[nH]1 | -59.6%
86 | Cc1ccc(-n2cc(CN3CCC(CO)(Cc4ccccc4)CC3)cn2)cc1 | -22%
